High-throughput results as filed in PubChem.
ELG1 DNA repair: blocks ELG1-dependent DNA repair in HEK293T cells | hit rate 2.3% among 330,000 | AID 504467 | HEK293T ELG1-luciferase reporter, luminescence, 16 h; DNA damage induced by 5-fluorouridine | Potency, µM (titrated, usually from 46.1 µM), for inactives: at the highest dose activity change, negative = inhibition, hits mostly inhibitors; also: potency is read from the fitted curve at half-maximal effect; nearly all actives have a fitted effect of over 55% in size
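Reporter activity after DNA damage by 5-fluorouridine is monitored. Compound-treated cells incubate 16 hr at 37 °C, then ONE-Glo is added for 30 min before luminescence reading.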
TDP1 cell noCPT: qHTS for Inhibitors of human tyrosyl-DNA phosphodiesterase 1 (TDP1): qHTS in cells in absence of CPT; DT40 Tdp1-/- hTDP1 cells, no CPT, ATP luminescence, 48 h; Potency, µM (doses to about 46.2 µM), for the others: at the highest dose activity change, negative = growth inhibition, hits mostly inhibitors; hit rate 15% among 420,000; AID 686978, 2013; also: potency is read from the fitted curve at half-maximal effect; nearly all actives have a fitted effect of over 55% in size
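Growth kinetics read by CellTiter-Glo luminescence after ≥48 hr at 37 °C. Cells: DT40 Tdp1-/- stably carrying human TDP1, 400 per well, compound exposure in the absence of CPT (DMSO vehicle).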
HT1080-NT tox: kills 2HG-producing HT-1080-NT fibrosarcoma cells; AID 686970; Potency, µM (series often up to 46.1 µM), for inactives: top-dose activity, negative = less viability, most hits filed as cytotoxic; hit rate 1.6% among 360,000; HT-1080-NT fibrosarcoma viability, CellTiter-Glo ATP luminescence, 48 h;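 also: NT is the 2HG producing partner of a matched IDH1 knockdown line; potency is read from the fitted curve at half-maximal effect; 0% = DMSO-treated cells and -100% = media-only wells without cells; nearly all actives have a fitted effect of over 55% in size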
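Viability by CellTiter-Glo luminescence after 48 h compound exposure at 37C of HT-1080-NT cells (750/well, RPMI, 5% FBS). % activity scaled between DMSO wells and medium-only wells, then curve-fitted and categorized by curve class.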
DT40 TDP1 CPT: DT40-hTDP1 cell growth loss with CPT | hit rate 12% among 420,000 | Potency, µM (titrated, usually from 46.2 µM), without a hit: at the top dose activity change, negative = growth inhibition, usual class: inhibitors | chicken DT40 Tdp1-/-;hTDP1 cells + 20 nM CPT, ATP luminescence, 48 h | AID 686979; also: potency is read from the fitted curve at half-maximal effect; nearly all actives have a fitted effect of over 55% in size
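Chicken DT40 Tdp1-/- cells complemented with human TDP1, 400 cells/well, exposed to compounds plus 20 nM camptothecin for at least 48 h at 37 C; viability read as ATP content by CellTiter-Glo luminescence.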
IL-1B inflam inh: blocks inflammasome-driven IL-1 beta release; THP-1 LPS/ATP IL-1B secretion, AlphaLISA, 16 h; stronger effect = lower value; activity change, % at 57.5 µM; hit rate 4.7% among 360,000; in the data active = activity change below about -50%; inconclusive = mostly about -30% to -49%
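THP-1 cells pretreated 1 hr with compounds (up to 57.5 uM final), then stimulated with LPS (250 ng/mL final) plus ATP (1.25 mM final); secreted IL-1B measured by AlphaLISA after 16 hr, decreased signal indicating inhibition.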
HT1080 IDH1KD tx: toxicity to HT-1080 IDH1 knockdown cells (counter line) | HT-1080 IDH1 knockdown viability, ATP luminescence, 48 h | Potency, µM (doses to about 46.1 µM), without a hit: at the highest dose activity, negative = toxicity, hits mostly cytotoxic | hit rate 2% among 360,000 | AID 686971;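 also: potency is read from the fitted curve at half-maximal effect; 0% = DMSO wells and -100% = cell-free medium wells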
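Knockdown cells (IDH1KD HT-1080) received compounds 2 h after plating at 750 cells/well and were kept 48 h at 37 °C in 5% FBS RPMI. A CellTiter-Glo luminescence read gave % activity for curve fitting.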
An asterisk follows results filed as active; ? = inconclusive; nt = no result shown; [ ] = remark or other dose. The list is not random: actives were taken first. Their share in the collection is about 19%. Unless noted, calls follow the shape of the dose curve; as a rule, active = well fitted curve in the direction sought with a large enough effect; inconclusive = small, poorly fitted or top-dose-only effect, or another doubt; inactive = no such curve, though single readings can be large; an effect the other way counts as inactive or inconclusive. Unless noted, % is scaled to controls: 0 for no effect and ±100 for the full control effect.

SMILES	ELG1 DNA repair	TDP1 cell noCPT	HT1080-NT tox	DT40 TDP1 CPT	IL-1B inflam inh	HT1080 IDH1KD tx
CC(=O)c1ccc(NC(=O)c2cc(S(=O)(=O)N3CCOCC3)ccc2C)cc1	-8%	?	17%	?	30	11%
O=C(CNC(=O)Cn1ccc2ccccc2c1=O)NCCCN1CCN(c2cccc(Cl)c2)CC1	6%	26µM*	-8%	?	?	-7%
O=[N+]([O-])c1ccccc1S(=O)(=O)NCc1ccccn1	nt	12%	nt	-12%	nt	nt
CCCn1c(=O)c(C(=O)Nc2cccc(C)c2)c(O)c2ccccc21	3%	?	11%	?	18	11%
CC(C)c1ccc(NC(=O)CN2C(=O)CCc3cc(S(=O)(=O)N4CCOCC4)ccc32)cc1	nt	-17%	nt	?	nt	nt
CC(CNC(=O)c1ccc2nc(Cc3ccccc3)oc2c1)c1ccccc1 (centres undefined)	nt	16µM*	nt	?	nt	nt
Cc1c(NC(=O)CN2CCN(c3cccc(Cl)c3)CC2)c(=O)n(-c2ccccc2)n1C	-2%	?	-1%	?	3	-26%
Cc1ccc(C(=O)CCNc2ccc(Br)cc2)o1	nt	13µM*	-1%	13µM*	-20	-9%
COc1ccc(Br)c(C(=O)NCC2CCCCC2)c1	10%	-17%	-10%	-18%	-13	-1%
CCCCCCCCCCCCCCCC(=O)OC[C@@H](COP(=O)([O-])OCC[N+](C)(C)C)OC(=O)CCCCCCCCCCCCCCC	nt	-6%	nt	-17%	nt	nt
COc1ccc(-c2nc(CS(=O)(=O)CC(=O)NCc3ccc(F)cc3)c(C)o2)cc1	11%	19%	-21%	-15%	5	1%
CCOC(=O)c1sc2ccccc2c1S(=O)(=O)Nc1ccc(CC)cc1	nt	23µM*	nt	?	nt	nt
Nc1nc2ncccn2c1-c1ccc(F)cc1	nt	-20%	24%	1%	29	16%
COc1ccc(-c2coc3ccc(OC4OC(COC(C)=O)C(OC(C)=O)C(OC(C)=O)C4OC(C)=O)c(OC(C)=O)c3c2=O)cc1 (centres undefined)	nt	8.4µM*	nt	?	nt	nt
Cc1ccc(C)c(N2N=C(C(=O)Nc3ccc(N4CCOCC4)cc3)CCC2=O)c1	10%	-23%	7%	-23%	3	6%
C=CCN1C(=O)c2ccc(C(=O)N3CCN(c4ccccc4OC)CC3)cc2C1=O	19%	-14%	-2%	-5%	7	3%
CC(C)CNC(=S)N1CCN(c2nc(-c3ccc(Cl)cc3)cs2)CC1	?	16µM*	?	?	-69*	?
CCOC(=O)c1ccccc1NC(=O)/C=C/C(=O)O	3%	-5%	0%	-19%	?	2%
O=C(N/N=C/c1cc([N+](=O)[O-])ccc1Cl)c1cnccn1	12%	5.8µM*	4.1µM*	3.3µM*	25	?
COC(=O)c1ccc(C)c(NS(=O)(=O)c2ccc(OC)cc2)c1	?	0.23µM*	?	0.29µM*	0	?
Cc1ccccc1OCCn1nc(C(=O)O)c2ccccc2c1=O	-12%	?	3%	-15%	50	-2%
Cc1csc2nc(COC(=O)c3ccc(F)cc3)cc(=O)n12	nt	16µM*	nt	?	nt	nt
CCNC(=O)C1(C)CCN(C(=O)c2cccc(OC(F)(F)F)c2)C1 (centres undefined)	nt	1%	3%	-22%	-8	12%
CCc1ccc(Nc2ccc(C(=O)O)cc2[N+](=O)[O-])cc1	5%	-8%	-5%	-3%	22	3%
COc1ccccc1NC(=O)CC(=O)CSc1nnc(-c2ccc(C)cc2)n1-c1ccccc1	6%	-13%	6%	2%	1	1%
SMILES	ELG1 DNA repair	TDP1 cell noCPT	HT1080-NT tox	DT40 TDP1 CPT	IL-1B inflam inh	HT1080 IDH1KD tx
Cc1ccc(OCCn2c(=S)[nH]c3ccccc32)c(C(C)C)c1	?	?	-27%	26µM*	30	?
O=C(Nc1ccc(F)cc1)C1C(c2ccccc2)C1(Cl)Cl (centres undefined)	0%	?	-14%	-25%	0	-9%
CCOC(=O)Nc1ccc(C(=O)/C=C/c2ccccc2)cc1	?	2.6µM*	?	5.2µM*	-88*	?
CC(C)(C)OC(=O)N1CCC(C(=O)Nc2cccc(C(=O)NCCCc3ccccc3)c2)CC1	nt	21µM*	-26%	15µM*	102	-23%
CC[C@@]1(C(=O)OC)N[C@H](CN(C)C(=O)COC)[C@@H]2C(=O)N(Cc3ccccc3)C(=O)[C@@H]21	16%	9%	11%	-11%	15	13%
Cc1ccccc1Nc1nn2c(=O)c3ccc(C(=O)NCc4ccccc4)cc3nc2s1	nt	16µM*	nt	16µM*	nt	nt
COC(=O)/C=C\c1cc(O)ccc1O	nt	0.6µM*	nt	0.6µM*	nt	nt
CCCn1nc(C(=O)Nc2nc3ccccc3[nH]2)c2ccccc2c1=O	?	16µM*	-4%	?	?	-2%
CCCCN1CC(COCc2ccccc2)Oc2cccc(Oc3ccc(OC)cc3)c2S1(=O)=O (centres undefined)	nt	18µM*	-1%	?	25	-1%
CC1CCc2c(N3CCC(O)CC3)c(F)cc3c(=O)c(C(=O)O)cn1c23 (centres undefined)	-1%	?	-2%	?	0	-15%
CCn1c(SCC(=O)NNC(=O)c2ccc(C)cc2)nnc1-c1ccncc1	nt	21µM*	2%	-26%	15	5%
